Screening data as filed in PubChem BioAssay.
Most compounds without a hit are left out; they make up all but 2.8% or so of the library.
DRD3 agonist: qHTS of D3 Dopamine Receptor Agonist: qHTS. 0.58% of 410,000 active. AID 652048, 2013. max activation, %. D3R DiscoveRx beta-arrestin cells, luminescence, 90 min; in the data active = max activation above about 30%; also: 0% is about no effect
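Cells at 1500/well, incubated overnight, then treated with pinned compounds (dopamine as control) for 90 min at 37 degrees C. DiscoveRx reagent added for 30 - 60 minutes at room temperature; luminescence read.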
PI4K2A inh: qHTS for small molecular inhibitors of PI4K2A | Phosphatidylinositol 4-kinase type 2-alpha (Homo sapiens), Q9BTU6 | 0.13% of 420,000 active | purified PI4K2A, ADP-Glo luminescence, 1 h; stronger effect = lower value | activity change, negative = inhibition, % at 76.9 µM | AID 1346378, 2018; in the data active = activity change below about -50%; inconclusive = mostly about -30% to -49%;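 also: -100% = wells without enzyme as full effect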
Target sequence (Q9BTU6 whole entry, looked up): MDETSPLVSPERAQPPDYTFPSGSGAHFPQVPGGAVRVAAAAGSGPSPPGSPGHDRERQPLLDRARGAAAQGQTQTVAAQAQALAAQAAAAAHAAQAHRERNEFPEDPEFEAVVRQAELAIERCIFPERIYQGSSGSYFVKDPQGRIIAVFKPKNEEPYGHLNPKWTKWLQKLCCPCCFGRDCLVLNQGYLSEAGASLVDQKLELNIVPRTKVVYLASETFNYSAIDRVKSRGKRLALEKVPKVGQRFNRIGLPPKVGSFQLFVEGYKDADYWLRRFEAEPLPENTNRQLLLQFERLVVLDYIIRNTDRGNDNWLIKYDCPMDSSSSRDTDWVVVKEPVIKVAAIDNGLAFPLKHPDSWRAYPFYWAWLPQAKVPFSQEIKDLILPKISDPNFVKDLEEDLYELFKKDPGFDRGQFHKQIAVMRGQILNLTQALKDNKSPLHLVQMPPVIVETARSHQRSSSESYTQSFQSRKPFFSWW
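In this quantitative HTS, ADP production by PI4K2A was quantified luminescently after 1 h at ambient temperature; 100 microM adenosine served as plate-quality control.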
RGS4 inhibitor: Inhibitors of Regulator of G Protein Signaling (RGS) 4: qHTS; Regulator of G-protein signaling 4 (Homo sapiens), P49798; Transcreener GDP fluorescence polarization, RGS4-accelerated GTP hydrolysis; Potency, µM (highest dose often 114 µM), for the others: at the top dose activity change, negative = inhibition, most hits filed as inhibitors; 0.039% of 390,000 active; AID 504845, 2011; active = well fitted inhibition curve with a large enough effect; inconclusive = small, poorly fitted or top-dose-only effect; inactive = no such curve, though single readings can be large or run the other way; also: potency is read from the fitted curve at half-maximal effect; % is scaled to controls: 0 for no effect and ±100 for the full control effect; nearly all actives have a fitted effect of over 75% in size
Target sequence (P49798 whole entry, looked up): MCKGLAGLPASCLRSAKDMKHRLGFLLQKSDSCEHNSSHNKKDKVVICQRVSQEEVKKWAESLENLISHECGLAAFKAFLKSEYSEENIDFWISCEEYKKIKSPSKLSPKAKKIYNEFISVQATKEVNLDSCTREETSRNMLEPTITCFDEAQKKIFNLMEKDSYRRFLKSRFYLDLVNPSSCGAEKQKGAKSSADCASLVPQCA
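MLSMR compounds (23 nl, pin-transferred) preincubated 10 min at room temperature with a 500nM (2x) first reagent, then RGS4 at 900nM (2x) plus Transcreener GDP mix added; fluorescence polarization (620/688 nm) read before and after 90 min at 30 °C.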
LDHA inh: qHTS assay for inhibitors of human lactate dehydrogenase; L-lactate dehydrogenase A chain (Homo sapiens), P00338; purified LDHA, NADH/diaphorase-resazurin fluorescence; stronger effect = lower value; activity change, % (values are at about 110 or 230 µM); 0.15% of 480,000 active; in the data active = activity change below about -30%; inconclusive = mostly about -25% to -30%;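 also: plate controls were DMSO wells for no effect and wells without enzyme for full effect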
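Enzyme activity of human lactate dehydrogenase 5 (2 nM; 0.06 mM NADH, 0.2 mM pyruvate, 5 min, RT) is measured via a resazurin/diaphorase fluorescence readout of residual NADH.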
pAkt inh: HTS Assay for Inhibitors of Akt Phophorylation: Primary Screen; AID 651550, 2012; 0.32% of 360,000 active; Neuro2A IGF-stimulated pAkt S473 HTRF, 20 min; stronger effect = lower value; activity change, % for hits at 50 µM; in the data active = activity change below about -80%; inconclusive = mostly about -51% to -80%; also: % is scaled to controls: 0 for no effect and ±100 for the full control effect
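Neuro2A cells in DMEM with 0.5% FBS, overnight at 37 deg C, given compound at single 50 µM final, then IGF (6 nM final) for 20 min at 37 deg C. Lysed; phospho-Akt Ser473 by HTRF after 24 h, 665/615 ratio.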
D3 antag: qHTS of D3 Dopamine Receptor Antagonist: qHTS. 2.5% of 360,000 active. D(3) dopamine receptor (Homo sapiens), P35462. D3R cells, DiscoveRx beta-arrestin luminescence, antagonist mode; stronger effect = lower value. max response, negative = inhibition, %; in the data active = max response below about -50%; inconclusive = no clear call, values can overlap the other calls; also: % is scaled to controls: 0 for no effect and ±100 for the full control effect
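Cells plated overnight at 1500 cells/well, then exposed to library compounds with dopamine controls for 90 minutes at 37 degrees C. DiscoveRx reagent added for 30–60 minutes at room temperature; luminescence read, quantitative HTS format.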
* marks the source's active call; other numbers are inactive results; i = inactive; ? = inconclusive; . = no result shown; [ ] = another dose, or the depositor's remark.

SMILES	DRD3 agonist	PI4K2A inh	RGS4 inhibitor	LDHA inh	pAkt inh	D3 antag
Cc1ccc(Nc2c([N+](=O)[O-])c(=O)oc3ccccc23)cc1	-6	-20	8%	-8	i	-8
Cc1cc(C(=O)COC(=O)c2ccc(O)cc2O)c(C)n1-c1ccccc1	18	1	16%	1	i	6
O=C1NC[C@H](Cc2ccccc2)N(CC2CCN(CCCCc3ccccc3)CC2)C1=O	-46	4	13%	-10	i	-50*
COCCn1c(=O)[nH]c2cc(C(=O)NCCN3CCN(c4ccccc4F)CC3)ccc2c1=O	13	5	15%	3	i	-56*
N#Cc1c(N)n[nH]c1CCCNC(=O)c1cc(-c2ccco2)nc2ccccc12	.	.	.	-2	.	.
Cc1ccc2c(CN(C)CCOc3ccccc3)cc(=O)oc2c1	.	.	.	-6	.	.
COc1ccc(N2C(=O)c3ccccc3NC2c2ccc(OC)c(CSc3ccccn3)c2)cc1 (configuration not stated)	-2	8	10%	-4	-92%*	9
c1ccc(C2=NCCCO2)cc1	-6	5	.	-4	i	-5
CCc1nc2c(OCCC3CCCCC3)cccn2c1N(C)C(=O)c1ccc(OC)cc1	-26	-14	.	2	i	-111*
COCCN1CCN(C(=O)c2cc(COc3ccc(F)cc3F)on2)CC1	-6	-7	19%	-56*	i	1
O=C(NCc1ccc(F)cc1)c1cccc2c1C(=O)c1ccc(N3CCC(Cc4ccccc4)CC3)cc1S2(=O)=O	43*	-3	-8%	-5	i	0
NCC(O)C(F)(F)F (configuration not stated)	.	.	.	-4	.	.
CCc1ccc(S(=O)(=O)Nc2ccc(O)c3c(=O)cc(-c4ccccc4Cl)oc23)cc1	-42	4	11%	-5	i	-22
Cc1ccc(C)c(N2CCN(CC3CC=CCC3)CC2)c1 (configuration not stated)	-29	2	-15%	5	i	-73*
COc1ccc2cc(/C=C(\NC(=O)c3ccccc3)C(=O)NCCCO)c(Cl)nc2c1	.	.	.	0	.	.
COc1ccc(C2=NN3C(C2)c2ccccc2OC32CCN(C(C)=O)CC2)c(OC)c1 (configuration not stated)	.	.	.	1	.	.
CC1(Oc2ccc(F)cc2)CCN(Cc2ccccc2OC(F)F)C1 (configuration not stated)	-2	-6	.	-4	i	-12
C=C[C@]1(C)C=C2CC[C@H]3[C@@](C)(CCC[C@@]3(C)C(=O)O)[C@@H]2CC1	-3	2	14%	10	i	8
NS(=O)(=O)c1ccc(N/N=C/C=C/c2ccccc2[N+](=O)[O-])cc1	5	3	-9%	2	i	2
O=C(Nc1ccccc1F)N(CCCN1CCOCC1)Cc1cc2cc3c(cc2[nH]c1=O)OCCO3	2	-15	-22%	0	i	-55*
O=C(Nc1nnc(SCc2ccc(F)cc2)s1)c1ccc2c(c1)C(=O)N(c1ccccc1Cl)C2=O	53*	0	8%	-11	i	49
CCN1CCC(C(=O)NC(c2ccc(F)cc2)c2ncccc2C)CC1 (configuration not stated)	-15	-3	.	-15	.	?
CCOc1ccccc1N1CCN(CC(=O)Nc2c(C)cc(C)cc2Cl)CC1	.	.	.	10	.	.
O=C(NCCN1CCOCC1)c1ccc(CN2CC(=O)N3CCCCC3C2=O)cc1 (configuration not stated)	.	.	.	-21	.	.
COc1cc(/C=N/NC(=O)c2cccc(NC(=O)c3ccccc3C)c2)ccc1O	3	-2	-9%	-4	i	26
SMILES	DRD3 agonist	PI4K2A inh	RGS4 inhibitor	LDHA inh	pAkt inh	D3 antag
O=C(NN1C(=O)c2ccccc2NC1c1ccc([N+](=O)[O-])o1)c1ccc([N+](=O)[O-])cc1 (configuration not stated)	1	2	-27%	4	i	-61*
Cc1ccc(C(=O)NCCN2CCC(n3c(=O)[nH]c4ccccc43)CC2)cc1C	-17	-1	.	0	i	-111*
O=C(O)CN1C(=O)/C(=C\c2ccccc2OCc2ccc(F)cc2)SC1=S	-6	-6	-53%	-6	i	3
N#CC1=C(N)Oc2c(c(=O)[nH]c3ccccc23)C1c1ccccc1Cl (configuration not stated)	.	.	.	3	.	.
O=S(=O)(Nc1nc2ccccc2nc1Nc1ccc(F)cc1)c1cccs1	.	.	.	10	.	.
O=C(/C=C/c1cccc2ccccc12)N(Cc1cccs1)C1CC1	.	.	.	-2	.	.
CC(=O)N1CCc2c(sc3c2c(=O)n(-c2ccccc2Cl)c(=O)n3C)C1	31*	-6	-5%	-4	.	.
COc1cccc(CNC(=O)Cn2ncc3ccc(OC)c(OC)c3c2=O)c1	.	.	.	0	.	.
Cc1ccccc1NC(=O)/C=C/c1ccc([N+](=O)[O-])s1	-9	-6	-11%	-3	i	-51*
O=C(CCN1CCCC1)Nc1ccc(Br)cc1	-3	9	-2%	-2	i	-2
CC(CCN1CCC(CN2C(=S)NCC2Cc2ccccc2)CC1)c1ccccc1 (configuration not stated)	-41	0	8%	-11	i	-63*
CC12CCC(C/C1=N\OC(=O)c1ccc(F)cc1)C2(C)C (configuration not stated)	5	5	0%	-2	-96%*	5
CN1CCN(c2ccc(CNS(=O)(=O)c3ccc(F)cc3Cl)cc2)CC1	-17	-1	17%	-1	i	-29
CCCCOc1ccc(C(=O)NCC(=O)NCC(=O)OCC)cc1	1	-1	-39%	5	i	-27
CCC(C)(C)NC(=O)/C(=C/c1ccccc1)c1ccccc1	.	.	.	-2	.	.
Nc1cc2c(cc1C(=O)c1ccccc1)OCCO2	-1	4	-1%	4	i	-60*
c1ccc(CNCCCn2cnc3c(OCc4ccccc4)ncnc32)cc1	-54	-4	42%	-8	i	-14
COc1cc(NS(=O)(=O)c2ccc(NC(=O)COc3cccc(C)c3)cc2)nc(OC)n1	-3	3	-15%	-5	i	6
Cn1c(=O)c2c(O)c(Cc3ccccc3)c(=O)[nH]c2n(C)c1=O	-13	-20	30%	0	i	-6
CCCOc1ccc2cc(-c3ccccn3)c(=O)oc2c1	3	-61*	-9%	3	i	9
O=c1oc(-c2ccc(F)cc2)nn1CC(O)COc1ccc2ccccc2c1 (configuration not stated)	.	.	.	-30*	.	.
COc1ccc2nc(-c3ccccc3)cc(OC)c2c1	33*	-1	-8%	4	i	35
CCNC(=S)NNC(=O)c1csc2ccccc12	-17	4	-36%	5	i	-26
C/C(=N/Nc1ccc(S(N)(=O)=O)cc1[N+](=O)[O-])c1ccc(Cl)cc1	.	.	.	2	.	.
O=[N+]([O-])c1ccc(S(=O)(=O)c2ccccc2)nc1	-5	6	-51%	6	i	-151*
CCOc1cccc(CNc2nn[nH]n2)c1OCc1ccccc1	.	.	.	11	.	.
N#Cc1cn(CCOc2ccc(F)cc2)c2ccccc12	-7	4	-12%	-4	-117%*	-17
